Results: PubChem BioAssay (NCI)
About 83,000 compounds went through this panel and 20% of them were active in at least one assay; those are over-represented in the sample as a whole.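 Interpretation: 100, growth as untreated; towards 0, rising growth inhibition; 0, no net growth; 0 to -100, cell death. Compounds scoring below 10 were considered active.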 Unmarked numbers belong to inactive results. Activity calls are given as the source filed them.

Experiments:
Test in all cases: NCI-60 one-dose screen, 48 h (100 = growth as untreated, 0 = no growth, -100 = all killed)
Details in all cases: 10 µM
[1] = tested on: RPMI-8226 leukemia
[2] = tested on: OVCAR-8 ovarian
[3] = tested on: OVCAR-5 ovarian
[4] = tested on: OVCAR-4 ovarian
[5] = tested on: SK-OV-3 ovarian
[6] = tested on: IGROV1 ovarian
[7] = tested on: OVCAR-3 ovarian
[8] = tested on: NCI/ADR-RES ovarian
[9] = tested on: HS 578T breast

Compound | growth [1] | growth [2] | growth [3] | growth [4] | growth [5] | growth [6] | growth [7] | growth [8] | growth [9]
O=C(CS(=O)(=O)c1oc(-c2ccc(Cl)cc2)nc1S(=O)(=O)c1ccc(Cl)cc1)N1CCOCC1 | -9.59% (active) | 28.3% | 38.3% | -8.45% (active) | 92.8% | 73.5% | 6.83% (active) | 28.2% | –
COc1ccc(OC)c(-c2cc(-c3c[nH]c4ccccc34)nc(N)c2C#N)c1 | 6.3% (active) | 6.52% (active) | 15.1% | 22.9% | 34.3% | 15.9% | – | -34.1% (active) | -16.5% (active)
Cc1nn(-c2ccccc2)c2ncn(CC(=O)N/N=C/c3c[nH]c4ccccc34)c(=O)c12 | 73.2% | 89.1% | 103% | 83.2% | 106% | 106% | – | 101% | 72.7%
COc1cc2c3c(n(CCCNCCO)c(=O)c2cc1OC)-c1nc2c(cc1C3=O)OCO2 | 3.98% (active) | -69.3% (active) | -3.64% (active) | 26.1% | – | 12.4% | -68.5% (active) | 84.1% | 65.6%
CN1CCCN(Cc2ccc(C(=O)Nc3cccc(Nc4ccc5cc(O)ccc5n4)c3)cc2C(F)(F)F)CC1 | -20.5% (active) | 101% | 131% | 77.2% | 116% | 88.6% | 76.9% | 90.7% | 61.9%
COc1cc(NC(=O)c2cc(-c3ccc(F)cc3F)ccc2O)cc(OC)c1OC | 12% | 48% | 111% | 17.3% | – | 38% | 26.1% | 41.5% | 26.1%
O=C(c1ccc(-n2c(=O)[nH]c3ccccc3c2=O)cc1)N1CCOCC1 | 120% | 108% | 102% | 114% | 124% | 104% | – | 106% | 101%
O=C(c1ccc(Cl)cc1)C1[C@H](c2ccc(Br)cc2)[C@@H](c2ccccc2)NC12C(=O)Nc1ccc(Cl)cc12 (stereo partly specified) | -15.4% (active) | -55% (active) | -89.5% (active) | 3.2% (active) | 11.5% | -72.4% (active) | -88% (active) | -89.9% (active) | –
Nc1nnc(-c2c[nH]c3ccc(F)cc23)c(-c2c[nH]c3ncccc23)n1 | 60.3% | 46.7% | 78.8% | 81.4% | 92% | 33.5% | 59.3% | 101% | –
O=C(c1ccccc1)n1ccc(-c2cc3cc(Br)ccc3oc2=O)n1 | 24.6% | 22.5% | 34.6% | 26.2% | 12.5% | 16% | 38.8% | -2.98% (active) | –
CC1(C)CC[C@]2(C(=O)N3CCOCC3)CC[C@]3(C)C(=CC[C@@H]4[C@@]5(C)CC[C@H](NCO)C(C)(C)[C@@H]5CC[C@]43C)[C@H]2C1 | -38.5% (active) | -73.5% (active) | -99.9% (active) | -89.5% (active) | -86.4% (active) | -85.6% (active) | – | -73.1% (active) | -68.2% (active)
CN1CCc2c(sc3ncnc(N/N=C/c4cn(-c5ccccc5)nc4-c4ccc(Br)cc4)c23)C1 | 35.8% | 4.42% (active) | 48.5% | 51.4% | 107% | 56.7% | – | 8.08% (active) | –
O=C(NO)c1ccc(CNc2nc(-c3ccccc3)c3ccccc3n2)cc1 | 11.3% | 6.42% (active) | -22.4% (active) | 32.9% | -39.1% (active) | -46.3% (active) | – | -44.5% (active) | 2.21% (active)
Cc1ccc(-c2nc3ccc(C(=O)N=Nc4c(O)[nH]c5ccc(Cl)cc45)cc3[nH]2)cc1 | 32.6% | -33.9% (active) | 18.2% | -63.6% (active) | 30.7% | 18.1% | – | 54.1% | -0.441% (active)
O=C1Nc2cc(Cl)ccc2/C1=C/c1cccc(OCc2ccc(Br)cc2F)c1 | -20.1% (active) | -15.8% (active) | 30.2% | 39.1% | 40.7% | 20.2% | -39% (active) | -35.1% (active) | -10.1% (active)
COc1ccc(CCN2C(=O)/C(=C/c3csc(C#N)n3)SC2=S)cc1 | -0.42% (active) | -5.34% (active) | 76.7% | 38.4% | 96.3% | 26.8% | -39% (active) | 47% | 16.9%

Compound | growth [1] | growth [2] | growth [3] | growth [4] | growth [5] | growth [6] | growth [7] | growth [8] | growth [9]
CN1CCN(c2ccc(Nc3nc(N4CCN(S(=O)(=O)c5ccc(Cl)cc5)CC4)c4sccc4n3)cc2)CC1 | -23.6% (active) | -82.9% (active) | -80.9% (active) | -82.6% (active) | 116% | 84.3% | – | 16.1% | 83.9%
COc1csc(/C=N/NC(=O)c2[nH]c3ccc(Br)cc3c2-c2ccccc2)c1 | 6.04% (active) | 2.26% (active) | 17.5% | 30.3% | 26.3% | 22% | – | -35.2% (active) | -1.74% (active)
O=C(c1ccc([N+](=O)[O-])c([N+](=O)[O-])c1O)n1[nH]c(=O)c2ccccc2c1=O | 26.6% | 55.5% | 110% | 78.3% | 102% | 94.6% | 25.8% | 35.5% | –
O=C(Nc1ccc(OCC(=O)c2ccccc2)cc1)Nc1ccc(Cl)c(C(F)(F)F)c1 | 7.07% (active) | 29.8% | 35.8% | 22.9% | 16.4% | 28.9% | – | 18.5% | 9.19% (active)
COc1ccc(-c2nc(S(=O)(=O)c3ccccc3)c(S(C)(=O)=O)o2)cc1 | -39.9% (active) | -28.3% (active) | -77.2% (active) | -87% (active) | 97.9% | 77.2% | – | 0.892% (active) | 75.2%
CCCCCCCCCCCCCCCCCCCC(=O)NCCc1c[nH]c2ccc(O)cc12 | 28.2% | 102% | 111% | 98% | 137% | 93.6% | – | 96.2% | 112%
N#Cc1c(NC(=O)c2ccc(C(F)(F)F)cc2C(F)(F)F)sc2c1CCC(=O)C2 | 2.53% (active) | -16.9% (active) | -62.3% (active) | -40.8% (active) | -22.2% (active) | -3.75% (active) | -59.5% (active) | 1.12% (active) | –
CN1CCN(c2ccc(C(=O)/C=C/c3cc(Br)ccc3F)cc2)CC1 | -24.7% (active) | 64.2% | 135% | 59.6% | 44.4% | 33.1% | – | 35.3% | 95.1%
COc1ccc(N2N=C(c3ccc4c(c3)OCCO4)CC2c2cccc(NC(=O)CCCNS(=O)(=O)c3ccc(F)cc3)c2)cc1 (stereo unspecified) | 41.2% | 87.7% | 89% | 60% | 101% | 81.5% | 81.3% | 88.5% | –
COc1ccc(C(C)=C(c2ccc(OCCCN(C)C)cc2)c2ccc(OCCCN(C)C)cc2)cc1 | -66% (active) | -92.6% (active) | -100% (active) | -94.6% (active) | -99.5% (active) | -91.1% (active) | – | -96.6% (active) | -68.2% (active)
C=C(c1ccc(OC)c(N)c1)c1cc(C)nc2ccccc12 | 10.9% | 8.32% (active) | 26.3% | 57.8% | – | 17.1% | -4.17% (active) | -29% (active) | 38.9%
Brc1ccc(/C=N/Nc2ncnc3sc4c(c23)CCN(Cc2ccccc2)C4)cc1 | 48.5% | 3.8% (active) | 99.9% | 43.7% | 107% | 94.6% | – | 68.8% | 48.3%
O=C1Nc2ccc(F)cc2/C1=C/c1cccc(OCc2ccccc2)c1 | -28.1% (active) | 24.6% | 66% | 36.4% | 66.7% | 36.6% | 7.98% (active) | -13.9% (active) | 32.3%
CCN1CCN(c2ccc(NC(=O)Nc3ccc(-c4cc(C(=O)NC(C)C)c5ncccc5n4)cc3)cc2C(F)(F)F)CC1 | -43.3% (active) | -83.3% (active) | -83.2% (active) | -83.2% (active) | -91% (active) | -86% (active) | – | -66.9% (active) | -37.7% (active)
O=C(Nc1ccc(OCc2ccccc2)cc1)Nc1ccc(Cl)c(C(F)(F)F)c1 | -30.4% (active) | 2.36% (active) | 18.5% | 11.2% | -29.7% (active) | 19% | 7.77% (active) | 1.39% (active) | –
